# Source: PubChem BioAssay (National Center for Advancing Translational Sciences (NCATS))
# Shown are actives, neighbours in structure and some others; about 0.41% of the full set was active somewhere.
# GLA spleen mod: qHTS Assay for Inhibitors and Activators of Human alpha-Galactosidase From Spleen Homogenate. Alpha-galactosidase A (Homo sapiens), P06280. human spleen homogenate, 4MU-alpha-Gal fluorescence, 40 min. Potency, µM (doses to about 80 µM), without a hit: at the highest dose activity change, negative = inhibition, usual class: inhibitors. 0.008% of 240,000 active;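 also: potency is read from the fitted curve at half-maximal effect; 0% = enzyme with vehicle and -100% = no enzyme basal signal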
# Target sequence (P06280 32-429 limits assumed): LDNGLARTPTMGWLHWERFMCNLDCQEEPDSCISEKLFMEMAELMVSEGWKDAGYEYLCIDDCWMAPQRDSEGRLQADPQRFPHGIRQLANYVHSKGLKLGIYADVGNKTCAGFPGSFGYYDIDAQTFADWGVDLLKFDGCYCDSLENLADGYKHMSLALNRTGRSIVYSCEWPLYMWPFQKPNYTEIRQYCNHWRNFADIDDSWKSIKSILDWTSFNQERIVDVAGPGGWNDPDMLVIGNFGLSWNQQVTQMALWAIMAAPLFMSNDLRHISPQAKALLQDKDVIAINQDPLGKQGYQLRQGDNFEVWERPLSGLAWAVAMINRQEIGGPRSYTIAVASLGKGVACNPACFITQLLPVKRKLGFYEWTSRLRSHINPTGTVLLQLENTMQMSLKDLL
#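 Human spleen homogenate (1 ug) as enzyme source, 4-methylumbelliferyl-alpha-D-galactopyranoside 1 mM final, citrate/phosphate pH 5.0 with 0.01% Tween-20. Compounds 40 min at 37C, NaOH/glycine stop; fluorescence Ex 365/Em 440, Hill-fit AC50.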
# GAA spleen mod: qHTS Assay for Inhibitors and Activators of Human alpha-Glucosidase From Spleen Homogenate; Potency, µM (top dose mostly 79.9 µM), for the others: top-dose activity change, negative = inhibition, most hits filed as inhibitors; human spleen homogenate, 4-MU-alpha-glucoside fluorescence; Lysosomal alpha-glucosidase (Homo sapiens), P10253; 0.006% of 240,000 active;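 also: potency is read from the fitted curve at half-maximal effect; 0% = enzyme with vehicle and -100% = no enzyme basal signal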
#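 Human spleen homogenate (1 ug) incubated with compounds and 1 mM 4-methylumbelliferyl-alpha-D-glucopyranoside in pH 5.0 citrate/phosphate buffer, 37 C, 40 min. Stopped at pH 10; 4-MU fluorescence (Ex 365/Em 440 nm); AC50 by Hill fit.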
# GAA glycogen mod: qHTS Assay for Inhibitors and Activators of Human alpha-Glucosidase Cleavage of Glycogen; Lysosomal alpha-glucosidase (Homo sapiens), P10253; recombinant GAA, glycogen substrate, Amplex Red glucose oxidase fluorescence; Potency, µM (top dose mostly 76.4 µM), for the others: at the top dose activity change, negative = inhibition, hits mostly inhibitors; 0.38% of 300,000 active; AID 2100, 2009;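 also: potency is read from the fitted curve at half-maximal effect; 0% = full enzyme reaction and -100% = no-enzyme basal signal; the screen sought inhibitors and activators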
#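 Recombinant enzyme (4 nM final) with compounds titrated up to 77 uM and bovine liver glycogen (30 ug) in citrate pH 5.0, 0.01% Tween-20, 37 C 40 min. Released glucose detected by Amplex Red/glucose oxidase (Ex 573/Em 610); AC50 from Hill fits.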
# GLA inh pH 4.5: qHTS Assay for Inhibitors of Human alpha-Galactosidase at pH 4.5 | purified enzyme, 4-MU-alpha-Gal fluorescence, pH 4.5 | activity change, negative = inhibition, % at 105 µM | 230,000 tested, under 10 active | AID 1467, 2008;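 also: 0% = full activity with enzyme and -100% = basal without enzyme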
# GAA inh: qHTS Assay for Inhibitors of Human alpha-Glucosidase as a Potential Chaperone Treatment of Pompe Disease; Potency, µM (highest dose often 76.9 µM), inactives show at the top dose activity change, negative = inhibition, usual class: inhibitors; Lysosomal alpha-glucosidase (Homo sapiens), P10253; purified human GAA, 4-MU-alpha-glucoside fluorescence; 0.005% of 200,000 active;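 also: potency is read from the fitted curve at half-maximal effect; plate controls were uninhibited enzyme wells for no effect and no-enzyme background for full effect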
#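 qHTS format, compound range up to 77 uM. Human lysosomal enzyme at 4 nM, 400 uM 4-MU glucoside substrate, pH 5.0, 20 min room temperature; fluorescence after alkaline stop gives activity normalized to controls.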
# N370S GC mod: qHTS Assay for Inhibitors and Activators of N370S glucocerebrosidase as a Potential Chaperone Treatment of Gaucher Disease; N370S GC spleen homogenate, 4MU-glucoside fluorescence; Potency, µM (top dose mostly 59.4 µM), for the others: at the top dose activity change, negative = inhibition, most hits filed as inhibitors; 0.092% of 330,000 active;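 also: potency is read from the fitted curve at half-maximal effect; 0% = full enzyme activity and -100% = no enzyme basal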
# * hit, by the source's call; ? = inconclusive; . = no result given; ! = not active in a repeat; [ ] = another dose, or the depositor's remark. Calls follow the shape of the dose curve; as a rule, active = well fitted curve in the direction sought with a large enough effect; inconclusive = small, poorly fitted or top-dose-only effect, or another doubt; inactive = no such curve, though single readings can be large; an effect the other way counts as inactive or inconclusive.
SMILES,GLA spleen mod,GAA spleen mod,GAA glycogen mod,GLA inh pH 4.5,GAA inh,N370S GC mod
Cc1cc(C)cc(N(CC(=O)NC2CCC(C)CC2)S(=O)(=O)c2c(C)[nH]c(=O)[nH]c2=O)c1 (stereo unspecified),-1.0%,-3.2%,3.4%,-9.7,.,0.398µM*
CCCCC(=O)NC(Nc1sc2c(c1C(N)=O)CCCC2)(C(=O)OCC)C(F)(F)F (stereo unspecified),0.2%,-1.1%,?,-16.2,-3.8%,1.6%
Cc1ccc(CNc2ccc3c(c2)OCO3)cc1,-3.8%,7.3%,-27.5%,0.0,5.4%,-4.6%
COc1cc(-c2nc3ncccn3c2Nc2ccc(C)cc2C)ccc1O,.,.,10µM*,.,.,.
CC1CCN(S(=O)(=O)c2ccc(C(=O)OC(C)C(=O)NC3CCCCC3C)cc2)CC1 (stereo unspecified),.,.,.,.,.,0.1%
O=C(Cc1ccccc1)NNc1ccc2ccccc2c1,-0.9%,0.3%,25.1µM*,-4.2,-3.0%,3.7%
Cc1cc(C(=O)NN=C2CCCC2)c2ccccc2n1,.,.,.,.,.,0.7%
O=C(NCCc1ccccc1)c1ccc2c(c1)N(Cc1ccc(Cl)cc1)C(=O)c1ccccc1S2(=O)=O,.,.,-11.0%[76.3 µM],.,.,.
Cc1ccc(S(=O)(=O)N2CCN(CC(=O)N/N=C/c3ccc(C)o3)CC2)cc1,6.7%,-9.2%,-24.2%,-1.2,?,-4.9%
Cc1ccc(/C=N/c2sc3c(c2C#N)CCC3)o1,11.5%,8.2%,22.2µM*,1.8,7.5%,-9.9%
Cc1ccc(CNc2nc(C)nc3sc4c(c23)CCC4)cc1,-7.6%,0.4%,0.9%,-1.8,-3.7%,13.4%
O=C(O)c1ccc(N=C2SCC(=O)N2Cc2ccccc2)cc1,-1.1%,4.4%,14.1%,1.0,11.9%,-8.7%
Cc1cc(C)c2c(-n3cccc3)c(C(=O)NNS(=O)(=O)c3ccc(Br)cc3)sc2n1,6.4%,-5.7%,17.8µM*,-4.9,-5.2%,?
O=C1C2C3C=CC(CC3)C2C(=O)N1/N=C/c1ccc(O)c(O)c1 (stereo unspecified),-0.7%,-4.1%,7.08µM*,-3.2,-1.0%,0.2%
COc1ccc(/C=N/Nc2nc3ccccc3[nH]2)cc1OC,7.1%,1.7%,?,-1.8,-2.4%,-13.8%
O=C(CN1CCN(S(=O)(=O)c2ccc(Cl)cc2)CC1)c1ccc(O)c(O)c1,.,.,8.91µM*,.,.,-27.8%
O=C1Cc2cc(S(=O)(=O)N3CCN(c4ccc(C(F)(F)F)cc4)CC3)ccc2N1,.,.,-25.0%[76.3 µM],.,.,.
COc1ccccc1CNc1ccnc(-c2ccccc2Cl)n1,-3.7%,-4.8%,.,.,.,?
COc1cc(/C=N/N=C(N)N)ccc1OCc1ccc(Cl)cc1,8.6%,2.0%,-6.0%,-0.5,2.6%,7.94µM*
c1ccc(CNc2nc(-c3cccs3)nc3ccccc23)cc1,-4.6%,-3.2%,7.0%,-6.4,-3.0%,0.501µM*
O=C(NNc1cccc(Cl)n1)c1c(F)cccc1F,1.1%,.,?,14.8,-4.5%,6.5%
O=c1c(-c2ccc(O)cc2)coc2cc(O)cc(O)c12,6.9%,-7.2%,-2.6%,-7.8,.,15.8µM*!
O=C1/C(=C/c2ccc(O)c(O)c2)Oc2cc(O)ccc21,-4.2%,-2.1%,22.4µM*,-2.7,.,-26.0%
O=S(=O)(c1ccc(OCC(O)CN2CCN(c3ccccc3O)CC2)cc1)N1CCOCC1 (stereo unspecified),7.2%,-0.3%,6.31µM*,8.6,-6.1%,19.5%
N#CC(C#N)=C1C=C2C=C(N3CCCCC3)CCC2CC1 (stereo unspecified),-1.8%,-4.4%,-6.3%,-3.7,-0.8%,9.6%
SMILES,GLA spleen mod,GAA spleen mod,GAA glycogen mod,GLA inh pH 4.5,GAA inh,N370S GC mod
CC1CCC/C(=C\Nc2ccc(O)cc2)C1=O (stereo unspecified),6.8%,0.4%,14.1µM*,1.1,-8.5%,-23.1%
Cc1ccc(N(C)C(=O)N2CCN(S(=O)(=O)c3ccc(C)cc3)CC2)cc1,-2.5%,-27.5%,-1.0%,-9.0,?,0.8%
Cc1ccc(CNC(=O)Cc2cccs2)cc1,5.0%,-13.2%,2.1%,-12.2,-5.3%,4.0%
O=C(Nc1ccc(Br)cc1F)c1sccc1-n1cccc1,1.8%,-1.7%,2.2%,2.0,-3.8%,4.2%
C/C(=N\NC(=S)Nc1ccccc1)C1Cc2ccccc2C(=O)O1 (stereo unspecified),-4.5%,2.3%,15.8µM*,-13.8,.,11.1%
Oc1ccc(C(c2nnnn2C2CCCCC2)N2CCOCC2)cc1 (stereo unspecified),-2.8%,-6.2%,-4.8%,5.8,8.0%,-18.8%
c1cc(CNc2ccc(N3CCOCC3)cc2)ccn1,-3.9%,-0.2%,16.2%,3.3,-2.7%,12.1%
CC(=O)c1ccc(NC(=O)COc2ccccc2-c2nc(C)no2)cc1,.,.,7.08µM*,.,.,.
Cc1nc2ccccc2c(=O)n1CCc1ccc(O)cc1,.,.,6.5%,.,.,-13.9%
O=C1OC(N2C(=O)CC[C@H]2C(=O)Nc2ccc(F)c(F)c2)c2ccccc21 (stereo partly specified),.,.,-23.5%[76.3 µM],.,.,2.3%
CCc1nnc(N/N=C/c2c(C)[nH]c3ccccc23)n1N,5.8%,-0.3%,7.94µM*,3.7,8.0%,5.7%
COc1ccc(-c2cc3ccccc3[nH]2)cc1,1.1%,-0.7%,-4.8%,4.6,.,-15.5%
O=C1CN(C(=O)COC(=O)c2ccc(N3CCCCCC3)c([N+](=O)[O-])c2)c2ccccc2N1,0.7%,0.0%,1.2%,-5.5,-4.4%,1.6%
COc1ccc(CNC(=O)C2CCCN(S(=O)(=O)c3c(C)nn(C)c3C)C2)cc1 (stereo unspecified),3.4%,2.6%,4.8%,-0.6,3.2%,-7.4%
Oc1cnn(-c2ccccc2)c1,-2.2%,5.2%,19.8µM*,6.2,4.2%,1.4%
CCOC(=O)C1=C(c2ccccc2)Nc2c(c(=O)n(C)c(=O)n2C)C1c1ccc(O)c(OC)c1 (stereo unspecified),5.8%,1.0%,31.6µM*,-16.2,-0.6%,-9.9%
Cc1ccc(S(=O)(=O)N2CCN(CC(=O)N/N=C\c3ccc(O)c(O)c3)CC2)cc1,-18.2%,?,6.31µM*,3.8,.,-19.5%
Cc1[nH]n(-c2ccc(Cl)c(Cl)c2)c(=O)c1CCO,-4.8%,-4.0%,22.4µM*,2.2,-4.9%,-3.6%
CCNc1ccc(S(=O)(=O)N(C)C)cc1NCC(=O)Nc1ccccc1F,-6.0%,-1.2%,?,-8.1,?,10µM*
CCc1nnc(N/N=C/c2c(F)cccc2Cl)n1N,.,.,-9.3%[76.3 µM],.,.,-2.1%
c1ccc(Nc2cc(Nc3ccccc3)[nH]n2)cc1,-13.3%,-9.7%,28µM*,0.7,-9.9%,22.6%
